A number with no mark means an inactive call. The call rests on the fitted dose curve; in most records, active means well fitted inhibition curve with a large enough effect; inactive means no such curve, though single readings can be large or run the other way.
These molecules were tested against 4'-phosphopantetheinyl transferase Sfp (Bacillus subtilis) (UniProt P39135) (assay: Inhibitos of Bacillus subtilis Sfp phosphopantetheinyl transferase (PPTase): Dry Powder Followup). Settings: purified Sfp PPTase enzyme assay, dry powder retest; series mostly up to 114 µM; activity change, negative = inhibition: at the top concentration.
Chain of 4'-phosphopantetheinyl transferase Sfp (Bacillus subtilis) (P39135 whole entry, looked up): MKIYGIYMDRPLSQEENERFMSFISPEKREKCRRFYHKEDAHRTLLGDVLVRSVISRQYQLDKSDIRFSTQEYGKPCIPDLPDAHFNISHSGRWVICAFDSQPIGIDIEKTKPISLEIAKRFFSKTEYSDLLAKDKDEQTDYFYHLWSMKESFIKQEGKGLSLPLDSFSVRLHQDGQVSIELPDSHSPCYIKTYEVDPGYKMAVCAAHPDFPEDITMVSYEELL
Text: The covalent attachment of a phosphopantetheinyl (4'-PP) arm to a variety of synthases and other proteins is a key posttranslational protein modification. The 4'-PP is installed on the proteins post-translationally from coenzyme A (CoA) on a conserved serine residue by action of phosphopantetheinyl transferase (PPTase) enzymes. Phosphopantetheinylation is essential for synthase activity, and removal of the PPTase gene precludes natural product synthesis in microorganisms, or in the case of fatty acid biosynthesis, renders the organism unviable. PPTase enzymes belong to a distinct structural superfamily. Within bacteria, these enzymes are grouped into two classes based upon primary structure, the AcpS-Type and Sfp-Type PPTases.
Sfp-type PPTases, corresponding to an activator of surfactin production in Bacillus subtilis, are responsible for modifying type I polyketide and nonribosomal peptide synthases of prokaryotes. Sfp-type PPTases are responsible for the activation of a variety of pathogen-associated virulence factors. […]
In search of small molecule Sfp-PPTase inhibitors, a fluorescence quenching assay was developed for detection of Bacillus subtilis Sfp-PPTase enzymatic activity in a miniaturized high-throughput format. […]
Inhibition of Sfp-PPTase was detected by recording the fluorescence intensity change over a 30-minute reaction period at a 525 nm excitation and 598 nm emission. […]
Three uL of reagents, consisting of buffer (in columns 3 and 4 as negative control) and Sfp-PPTase (in columns 1, 2, 5 - 48) were dispensed into 1,536-well Greiner black solid bottom plate. […] The plate was then centrifuged at 1000 rpm for 15 seconds, and the fluorescence intensity recorded on a ViewLux High-throughput CCD imager (Perkin-Elmer) using standard BODIPY optics (525 nm excitation and 598 nm emission). The plate was then incubated for 30 minutes, and a second read on the ViewLux was performed. The fluorescence intensity difference over the 30-minute period was used to calculate the respective reaction rate for each well.

| Compound | activity change, negative = inhibition [%] |
| --- | --- |
| Cn1c(SCC(=O)c2cc3ccccc3o2)nnc1-c1ccccc1 | -7.43 |
| Clc1ccccc1-c1nn2c(-c3ccncc3)nnc2s1 | 14.5 |
| O=c1[nH]c2ccccc2n2c(-c3ccccc3)nnc12 | -0.136 |

From PubChem BioAssay AID493214 (National Center for Advancing Translational Sciences (NCATS), 2011)
